Data on 40 sequences can be found in the OligoGym collection.
Further: reference of the scale not given here.

In one test the target is PPP1R13B. In words: pooled miR-30 sensor sort-seq; sequence = guide strand. The conditions noted are these: shRNA.
Regarding TTACATTTCTCTGAGTTCGTTG, the sensor-assay potency score (higher = more potent) was -0.0932.
For the sequence TTAACTGACTTATTTAAGGCGC, the sensor-assay potency score (higher = more potent) worked out at 0.229.
On to TTCCTTGGCAACCAACATCTGC, for which the sensor-assay potency score (higher = more potent) is -1.09.
Sequence TTTCTTCAGCTTGTTCTCCTGG registered a sensor-assay potency score (higher = more potent) of 0.329.
Still for that read-out and setting: with TTCAGAAATAGACTGCTGCTGA the figure was 0.172; with TACATTTATTACATTTCTCTGA, -0.374; with TAAGAGTTCCTTCTGCTGCTGA, 0.621.

The target in a further test is PPP1R15A. The test is described as above. The conditions noted are these: shRNA.
In the case of TTCTGTGAGCTTCTTTCTTTAC, the sensor-assay potency score (higher = more potent) is -1.62.
Turning to ATGGACAGTGACCTTCTCGGAG, the sensor-assay potency score (higher = more potent) was -1.22.
The sequence TTTTACTGCTTCCACCAGCCAG came in with a sensor-assay potency score (higher = more potent) of -1.03.
Same read-out and setting: with TAGGGGAGTCTCAGGGTCCGGA the figure was -1.44.
AAGAGAACTTGTTAACTCCCTC: the sensor-assay potency score (higher = more potent) was 0.225.
On the same count and under the same terms, with TTCTGTTCTTTTATCCTCCGTG the figure was -0.152.
The same measure, in the same setting: with TTCAGGAAGGGAACTGCTGGTT the figure was -0.684; with TCCTTTTACTGCTTCCACCAGC, -1.39.
On the same count and under the same terms, with TGGACAGTGACCTTCTCGGAGA the figure was -1.41.
TTGCCAGAGGAGTCCTAGCTTC gave a sensor-assay potency score (higher = more potent) of -1.05.
Sequence TAGAGGTTCTGTGAGCTTCTTT showed a sensor-assay potency score (higher = more potent) of 0.0683.
TTTACTGCTTCCACCAGCCAGG gave a sensor-assay potency score (higher = more potent) of -0.645.

The target of another test is PPP1R3A. The test is described as above. To be noted: shRNA.
The sequence TTGGTGAATGAGACACATCTGC yielded a sensor-assay potency score (higher = more potent) of -0.3.
The same measure, in the same setting: with TTGATGAACAAACTTGACCAGT the figure was -0.427.
The sequence TTGAACAATGAATAGTCCCATT yielded a sensor-assay potency score (higher = more potent) of -1.02.
In the case of TATAGGTACAAATTCATTCTGA, the sensor-assay potency score (higher = more potent) turned out to be 0.416.
Turning to TTACATATACTAACTTCTCAAA, the sensor-assay potency score (higher = more potent) is -1.14.
In turn, TGGATTAGCATTATCATCCAGG showed a sensor-assay potency score (higher = more potent) of -0.615.
TTATCATCAACTCTAATTCTTT came in with a sensor-assay potency score (higher = more potent) of -0.712.
TTGAATTACAAATATTTTCTGA displayed a sensor-assay potency score (higher = more potent) of -0.0203.
TAAAATGTCATAATGTGTCTGC returned a sensor-assay potency score (higher = more potent) of 0.498.
Sequence TTTGTTTTTCATTAACACCTAA came in with a sensor-assay potency score (higher = more potent) of -0.646.
Take TTGTTTTTCATTAACACCTAAA: the sensor-assay potency score (higher = more potent) is -0.918.
TATAGGTATTTAATGATCCAAA had a sensor-assay potency score (higher = more potent) of -1.48.

A further test addresses PPP2R2B. Described as above. The conditions noted are these: shRNA.
TAAACTCTTCAGGTAATCGAAC: the sensor-assay potency score (higher = more potent) is -0.877.
As for TAGAGGGAACACAGCTTGCTGC, the sensor-assay potency score (higher = more potent) is -0.62.
Same read-out and setting: with TTGACGGTCAAGTAGTCCCTGG the figure was -0.065; with TTCTATTTCTAAACTCTTCAGG, 0.0206.
Same read-out and setting: with TTCTATTCCAATCATTTCCTGT the figure was -0.465; with TTGACTAGTATTCAGTATGTGA, -0.666.
For the sequence TCTGTTGCTTGGATCTTCCGGC, the sensor-assay potency score (higher = more potent) was 0.454.
In turn, TATTTCTAAACTCTTCAGGTAA yielded a sensor-assay potency score (higher = more potent) of -0.582.
In the case of TTCATAGAGGGAACACAGCTTG, the sensor-assay potency score (higher = more potent) is -0.115.
